Screening data from PubChem BioAssay.
Shown are actives, neighbours in structure and some others; about 2.9% of the full set was active somewhere.
Hsp70 act = Hsp70 transcriptional activators, primary screen, cell-based, HeLa, Hsp70 promoter luciferase, luminescence, 10 µM; 200,000 tested, 0.04% active; HeLa Hsp70 promoter luciferase reporter; scaled: vehicle 0, proteasome-inhibitor control 100%; activation, % at 10 µM; AID 1203, 2008;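 active means activation above the mean across all tested compounds plus 3 SD, cutoff set per campaign, cut at about 5.5% in these data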
S1P3 antag = S1P3 receptor antagonists, primary screen, cell-based; Sphingosine 1-phosphate receptor 3 (Homo sapiens), Q99500; CHO S1P3 NFAT-BLA reporter, FRET fluorescence, antagonist mode; inhibition, % at 4.98 µM; 170,000 tested, 0.27% active; AID 485, 2006;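 active means inhibition above the plate cutoff, the mean inhibition of test wells on that plate plus 3 SD, cut at about 28% in these data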;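 further: cells challenged with S1P at its EC80 of 0.8 µM; blue over green emission ratio from cleaved BLA substrate after 4 h stimulation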
Target sequence (Q99500 whole entry, looked up): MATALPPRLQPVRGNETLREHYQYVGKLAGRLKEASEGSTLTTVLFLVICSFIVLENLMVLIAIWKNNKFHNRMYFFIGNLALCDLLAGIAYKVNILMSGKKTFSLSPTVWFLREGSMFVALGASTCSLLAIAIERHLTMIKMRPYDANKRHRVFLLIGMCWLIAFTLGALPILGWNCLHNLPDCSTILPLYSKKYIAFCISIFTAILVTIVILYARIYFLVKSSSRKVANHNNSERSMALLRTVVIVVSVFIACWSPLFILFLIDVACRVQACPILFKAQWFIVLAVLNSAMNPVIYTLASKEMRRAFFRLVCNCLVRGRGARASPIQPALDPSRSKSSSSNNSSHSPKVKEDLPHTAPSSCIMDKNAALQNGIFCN
HSF1 inhib = HSF1 inhibitors in luciferase reporter cells, primary screen, cell-based, NIH3T3, luminescence | NIH3T3-HGL HSE-luciferase, MG132-induced, luminescence 8 h; active compounds read low | activity change, negative = inhibition, % at 7.5 µM (by protocol) | 300,000 tested, 0.77% active | AID 2098, 2009;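 active means more than half of replicate wells show activity change below -50%, luminescence cut by over half; inconclusive means some wells, but at most half, below -50%; inactive means no replicate well below -50%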;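 further: luciferase reports HSF-1 transcriptional activity via heat shock element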
HSF1 activator = HSF-1 activators, primary screen, NIH3T3-HGL cells, MG132 stress, luminescence, single point; NIH3T3-HGL HSF-1 luciferase reporter, 8 h; 100% = twice DMSO control signal; AID 504408, 2011; activation, % at 9 µM; 300,000 tested, 1.7% active;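 active means mean replicate activation of at least 50% with a set share of replicates each reaching 50%; inconclusive means only one of those two conditions met; inactive means mean below 50% and too few replicates reaching it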
S1P4 antagonist = S1P4 receptor antagonists, primary screen, cell-based; Sphingosine 1-phosphate receptor 4 (Homo sapiens), O95977; S1P4-expressing cells, antagonist mode, reporter read-out; inhibition, % at 4.98 µM; 220,000 tested, 0.26% active; AID 1510, 2009; in the data active means inhibition above about 29%
S1P4 agonist = S1P4 receptor agonists, primary screen, cell-based; S1P4-expressing cell line, agonist reporter assay; activation, % at 4.98 µM; 220,000 tested, 0.35% active; in the data active means activation above about 11%
S1P4 agonist cf = S1P4 receptor agonists, retest, confirmation, cell-based, high throughput. shares compounds with S1P4 agonist. S1P4 agonist cell-based reporter assay. activation, % at 4.98 µM. 740 tested, 7% active; in the data active means activation above about 12%
S1P1 agonist = S1P1 receptor agonists, human, counter-screen for S1P4 agonist project, cell-based | AID 1563, 2009 | S1P1 agonist cell-based assay, activation | activation, % at 4.98 µM | shares compounds with S1P4 agonist | 740 tested, 4% active; in the data active means activation above about 21%
Numbers stand for hits; – = inactive; ? = inconclusive; · = no result shown.

SMILES	Hsp70 act	S1P3 antag	HSF1 inhib	HSF1 activator	S1P4 antagonist	S1P4 agonist	S1P4 agonist cf	S1P1 agonist
CC(=O)c1cc2c(cc1NC(=O)C1CCC1)OCO2	–	–	–	–	–	–	·	·
Cc1ccc(NC(=O)CSC2=C(C#N)C(c3ccc4c(c3)OCO4)CC(=O)N2)cc1C (stereo unspecified)	–	·	–	–	–	–	·	·
COCCNC(=S)N1CCc2cc(OC)c(OC)cc2C1COc1cc(C)cc(C)c1 (stereo unspecified)	–	–	–	–	–	18	–	–
CCn1c(=O)c2c3c(sc2n2c(=S)[nH]nc12)CCC3	–	·	–	–	–	23	–	–
CCCOc1ccc(C2C(C(=O)OC)=CN(CCOC)C=C2C(=O)OC)cc1	–	–	–	–	–	12	–	–
COc1ccccc1CNC(=O)CSc1ccc(-c2ccncc2)nn1	–	–	–	–	–	29.1	–	–
COc1ccc(NC(=O)c2cnc3sccn3c2=O)cc1	–	–	–	–	–	–	·	·
CCOC(=O)c1c(NC(=O)CN(C)C)sc(C(=O)N(CC)CC)c1C	–	·	–	–	–	–	·	·
Cc1cccc([C@@H]2[C@@H]3C(=O)N(Cc4ccccc4)C(=O)[C@@H]3[C@]3(C)C(=O)N(c4ccc(C(F)(F)F)cc4)C(=O)N23)c1	·	·	–	–	·	·	·	·
COc1cccc(N=CC2=C(O)CCCC2=O)c1	–	–	–	–	–	–	·	·
COc1ccc(OC)c(NC(=O)c2ccccc2N(Cc2ccccc2)S(C)(=O)=O)c1	–	–	–	–	–	58	–	–
COc1ccc2cc(/C=N/O)c(Cl)nc2c1	–	–	–	–	–	–	·	·
O=C(COc1ccccc1)NCc1cccs1	–	·	–	–	–	14	–	–
CSc1ccccc1C(=O)NCCOc1ccccc1C	–	–	–	–	–	–	·	·
COc1cc(C#N)c(NC(=S)N2CCOCC2)cc1OC	–	–	–	–	–	24	–	–
COc1ccc(-n2c(C)nc(N)c2C(=O)c2ccccc2)cc1	·	–	–	–	–	–	·	·
Cc1nn(Cc2ccc(Cl)c(Cl)c2)c(C)c1NC(=O)c1cc(-c2ccc3c(c2)OCO3)on1	–	–	–	–	–	22	–	–
CCc1ccc(C(C(=O)NC2CCCCC2)N(C(=O)CNC(=O)c2ccco2)c2cccnc2)cc1 (stereo unspecified)	–	·	·	·	–	–	·	·
O=[N+]([O-])c1ccc(COc2ccc(-c3[nH]ncc3-c3ccc(Cl)cc3)c(O)c2)cc1	–	–	–	–	–	114	–	–
COc1cccc(Nc2nc(-c3sc(NC(=O)c4ccco4)nc3C)cs2)c1	–	·	–	–	–	29	–	–
Clc1ccc(C2=NN(c3ccccc3)C(c3ccco3)C2)cc1 (stereo unspecified)	·	–	–	–	–	20	14	30
COC(=O)c1ccc(C)c(NC(=O)CCNC(=O)c2ccc([N+](=O)[O-])cc2)c1	–	–	–	–	–	–	·	·
Cc1ccc(S(=O)(=O)N2CCc3ccccc3C2CC(=O)O)cc1 (stereo unspecified)	·	–	–	–	–	26	–	–
NC(=O)C1=C[C@@H](c2ccccc2)C[C@@H](OCc2ccc(CO)cc2)O1	–	–	–	–	–	–	·	·
COc1ccc(C)cc1NC(=O)c1ccc2c(SCC(=O)O)c3c(nc2c1)CCCC3	·	–	–	–	–	45.4	–	–
SMILES	Hsp70 act	S1P3 antag	HSF1 inhib	HSF1 activator	S1P4 antagonist	S1P4 agonist	S1P4 agonist cf	S1P1 agonist
Cc1ccc(OCC(=O)Nc2ccc3c(c2)C(=O)NC3=O)cc1	·	·	–	–	·	·	·	·
Cc1cccc(OCC(=O)Nc2ncn[nH]2)c1C	·	–	–	–	–	24	–	–
CN(Cc1cc2ccccc2[nH]c1=O)C(=O)c1cccs1	–	–	–	–	–	–	·	·
CCCCCCCn1c(C)nnc1-c1cnn(C)c1N	–	–	–	–	–	–	·	·
Cc1ccc(C(=O)NCCc2nnc3ccc(SCC(=O)Nc4ccccc4C)nn23)cc1	–	–	–	–	–	–	·	·
Oc1ccc(Cl)cc1C1=Nc2ccccc2N=C(c2ccco2)C1	–	·	–	–	–	–	·	·
CCn1c(=O)c(-c2nc3ccccc3[nH]2)c(O)c2ccccc21	–	–	–	–	–	35	–	–
Cc1nc(C(F)(F)F)c(C(=O)N/N=C(\N)c2cccnc2)s1	–	–	–	–	–	–	·	·
COc1ccc(C(=O)/C=C/C(=O)N(CC(=O)NC2CCCCC2)Cc2ccccc2OC)c(O)c1	–	–	–	–	–	–	·	·
CSc1nc(-c2ccc(Cl)cc2)nc(N)c1C#N	·	–	–	–	–	–	·	·
O=C(NNc1c2ccccc2nc2ccccc12)C12CC3CC(CC(C3)C1)C2	·	–	–	–	–	13	–	–
COC(C[C@@H](O)[C@@H](C)[C@H](O)COCc1ccccc1)OC	·	·	–	–	·	·	·	·
COC(=O)NCc1ccc(Cl)c(Cl)c1	–	–	–	–	–	–	·	·
Cc1cc(NC(=O)CCS(=O)(=O)c2nc(-c3ccccc3)cc(C(F)(F)F)n2)no1	·	–	·	·	·	·	·	·
CCCN(CCC)S(=O)(=O)c1ccc(C(=O)Nc2nc3c(s2)CCc2ccccc2-3)cc1	–	–	–	–	–	29	–	–
Nc1nc(SCC(=O)Nc2ccc3c(c2)OCO3)n[nH]1	–	–	–	–	–	–	·	·
O=C(c1ccccc1)N1CCC(c2nc3c(nnn3Cc3ccccc3Cl)c(=O)[nH]2)CC1	–	·	–	–	–	55	–	–
COc1ccc(CN(C(=O)c2cc3ccccc3oc2=O)C2CCS(=O)(=O)C2)cc1 (stereo unspecified)	·	–	–	–	–	–	·	·
Cc1nc2nc(-c3ccc(Cl)cc3)[nH]n2c(=O)c1C	–	·	·	·	–	–	·	·
COc1ccc(NC(=S)N2CCN(c3ccccn3)CC2)cc1OC	–	–	–	–	–	28	–	–
CCOC1CCc2c(C)nc(N)nc2S1 (stereo unspecified)	·	–	–	–	–	24	–	–
